Data reported in paper PMC12864922, “TDP-43 directly inhibits mRNA accumulation in neurites through modulation of mRNA stability”.
The full ranking holds about 9,900 sequences; the median of “r (bound/input frequency ratio)” is about 0.7, and the highest 2% start at about 6.5. What follows is part of a selection rich in the highest values, with near analogues and random picks from the rest.

B1: ENSMUSG00000029636.443|Wasf3 (ssRNA)
RNA: GGGAGUUCUACAGUCCGACGAUCGCUUCGAUAUCCGCAUGCUAGUGGGUGGAUUCAUGAUGGAUGGAUGGAUGGAUGGAUGGAUGGAUGGAUGGAUGAGUGGAUGGAUAAUAGGUUGAUGGGUGGAUAGGUAGAUGAGUGAAUAGAUAGAUAUAGAUCAGUGGGAGGAUUGGAAAGUAGGUGAAUGAAUGGAUGGCAGAUAGAUGGAUCAAUUACAGAUGGAUGGAUGCAUGGAAUAGAUAGGUGGAUGGGUGGUGGCUAGAAGGUGCCUGAGUCUGCACAUCACUGCACUGAGAAGGCAAAUCUCUUGCGGUCGCACUAGUGUGGAAUUCUCGGGUGUCAAGG
B2: ENSMUSG00000029636.451|Wasf3 (ssRNA)
RNA: GGGAGUUCUACAGUCCGACGAUCGCUUCGAUAUCCGCAUGCUAUGGAUGAGUGGAUGGAUAAUAGGUUGAUGGGUGGAUAGGUAGAUGAGUGAAUAGAUAGAUAUAGAUCAGUGGGAGGAUUGGAAAGUAGGUGAAUGAAUGGAUGGCAGAUAGAUGGAUCAAUUACAGAUGGAUGGAUGCAUGGAAUAGAUAGGUGGAUGGGUGGUGGCUAGAAGGUGCCUGAGUCUGCACAUCACUGCACUGAGAAGGCAAAUGAGUACAUUAUACUAUUAGCACCAAACCCCAAGCUUCAGUAUUUAGAUCUCUUGCGGUCGCACUAGUGUGGAAUUCUCGGGUGUCAAGG
B3: ENSMUSG00000029636.438|Wasf3 (ssRNA)
RNA: GGGAGUUCUACAGUCCGACGAUCGCUUCGAUAUCCGCAUGCUAGUGAAUGGAUGAUAGGUGGUGGAUGGUUGAGUGGGUGGAUUCAUGAUGGAUGGAUGGAUGGAUGGAUGGAUGGAUGGAUGGAUGAGUGGAUGGAUAAUAGGUUGAUGGGUGGAUAGGUAGAUGAGUGAAUAGAUAGAUAUAGAUCAGUGGGAGGAUUGGAAAGUAGGUGAAUGAAUGGAUGGCAGAUAGAUGGAUCAAUUACAGAUGGAUGGAUGCAUGGAAUAGAUAGGUGGAUGGGUGGUGGCUAGAAGGUGCCUGAGCUCUUGCGGUCGCACUAGUGUGGAAUUCUCGGGUGUCAAGG
B4: ENSMUSG00000029636.446|Wasf3 (ssRNA)
RNA: GGGAGUUCUACAGUCCGACGAUCGCUUCGAUAUCCGCAUGCUAGAUGGAUGGAUGGAUGGAUGGAUGGAUGGAUGGAUGAGUGGAUGGAUAAUAGGUUGAUGGGUGGAUAGGUAGAUGAGUGAAUAGAUAGAUAUAGAUCAGUGGGAGGAUUGGAAAGUAGGUGAAUGAAUGGAUGGCAGAUAGAUGGAUCAAUUACAGAUGGAUGGAUGCAUGGAAUAGAUAGGUGGAUGGGUGGUGGCUAGAAGGUGCCUGAGUCUGCACAUCACUGCACUGAGAAGGCAAAUGAGUACAUUAUACUAUUACUCUUGCGGUCGCACUAGUGUGGAAUUCUCGGGUGUCAAGG
B5: ENSMUSG00000029636.449|Wasf3 (ssRNA)
RNA: GGGAGUUCUACAGUCCGACGAUCGCUUCGAUAUCCGCAUGCUAUGGAUGGAUGGAUGGAUGAGUGGAUGGAUAAUAGGUUGAUGGGUGGAUAGGUAGAUGAGUGAAUAGAUAGAUAUAGAUCAGUGGGAGGAUUGGAAAGUAGGUGAAUGAAUGGAUGGCAGAUAGAUGGAUCAAUUACAGAUGGAUGGAUGCAUGGAAUAGAUAGGUGGAUGGGUGGUGGCUAGAAGGUGCCUGAGUCUGCACAUCACUGCACUGAGAAGGCAAAUGAGUACAUUAUACUAUUAGCACCAAACCCCAAGCUUCUCUUGCGGUCGCACUAGUGUGGAAUUCUCGGGUGUCAAGG
B6: ENSMUSG00000029636.445|Wasf3 (ssRNA)
RNA: GGGAGUUCUACAGUCCGACGAUCGCUUCGAUAUCCGCAUGCUAAUGAUGGAUGGAUGGAUGGAUGGAUGGAUGGAUGGAUGGAUGAGUGGAUGGAUAAUAGGUUGAUGGGUGGAUAGGUAGAUGAGUGAAUAGAUAGAUAUAGAUCAGUGGGAGGAUUGGAAAGUAGGUGAAUGAAUGGAUGGCAGAUAGAUGGAUCAAUUACAGAUGGAUGGAUGCAUGGAAUAGAUAGGUGGAUGGGUGGUGGCUAGAAGGUGCCUGAGUCUGCACAUCACUGCACUGAGAAGGCAAAUGAGUACAUUAUACUCUUGCGGUCGCACUAGUGUGGAAUUCUCGGGUGUCAAGG
B7: ENSMUSG00000029636.450|Wasf3 (ssRNA)
RNA: GGGAGUUCUACAGUCCGACGAUCGCUUCGAUAUCCGCAUGCUAGAUGGAUGGAUGAGUGGAUGGAUAAUAGGUUGAUGGGUGGAUAGGUAGAUGAGUGAAUAGAUAGAUAUAGAUCAGUGGGAGGAUUGGAAAGUAGGUGAAUGAAUGGAUGGCAGAUAGAUGGAUCAAUUACAGAUGGAUGGAUGCAUGGAAUAGAUAGGUGGAUGGGUGGUGGCUAGAAGGUGCCUGAGUCUGCACAUCACUGCACUGAGAAGGCAAAUGAGUACAUUAUACUAUUAGCACCAAACCCCAAGCUUCAGUAUCUCUUGCGGUCGCACUAGUGUGGAAUUCUCGGGUGUCAAGG
B8: ENSMUSG00000029636.442|Wasf3 (ssRNA)
RNA: GGGAGUUCUACAGUCCGACGAUCGCUUCGAUAUCCGCAUGCUAGGUUGAGUGGGUGGAUUCAUGAUGGAUGGAUGGAUGGAUGGAUGGAUGGAUGGAUGGAUGAGUGGAUGGAUAAUAGGUUGAUGGGUGGAUAGGUAGAUGAGUGAAUAGAUAGAUAUAGAUCAGUGGGAGGAUUGGAAAGUAGGUGAAUGAAUGGAUGGCAGAUAGAUGGAUCAAUUACAGAUGGAUGGAUGCAUGGAAUAGAUAGGUGGAUGGGUGGUGGCUAGAAGGUGCCUGAGUCUGCACAUCACUGCACUGAGAAGCUCUUGCGGUCGCACUAGUGUGGAAUUCUCGGGUGUCAAGG
B9: ENSMUSG00000029636.439|Wasf3 (ssRNA)
RNA: GGGAGUUCUACAGUCCGACGAUCGCUUCGAUAUCCGCAUGCUAGGAUGAUAGGUGGUGGAUGGUUGAGUGGGUGGAUUCAUGAUGGAUGGAUGGAUGGAUGGAUGGAUGGAUGGAUGGAUGAGUGGAUGGAUAAUAGGUUGAUGGGUGGAUAGGUAGAUGAGUGAAUAGAUAGAUAUAGAUCAGUGGGAGGAUUGGAAAGUAGGUGAAUGAAUGGAUGGCAGAUAGAUGGAUCAAUUACAGAUGGAUGGAUGCAUGGAAUAGAUAGGUGGAUGGGUGGUGGCUAGAAGGUGCCUGAGUCUGCACUCUUGCGGUCGCACUAGUGUGGAAUUCUCGGGUGUCAAGG
B10: ENSMUSG00000029636.444|Wasf3 (ssRNA)
RNA: GGGAGUUCUACAGUCCGACGAUCGCUUCGAUAUCCGCAUGCUAGGAUUCAUGAUGGAUGGAUGGAUGGAUGGAUGGAUGGAUGGAUGGAUGAGUGGAUGGAUAAUAGGUUGAUGGGUGGAUAGGUAGAUGAGUGAAUAGAUAGAUAUAGAUCAGUGGGAGGAUUGGAAAGUAGGUGAAUGAAUGGAUGGCAGAUAGAUGGAUCAAUUACAGAUGGAUGGAUGCAUGGAAUAGAUAGGUGGAUGGGUGGUGGCUAGAAGGUGCCUGAGUCUGCACAUCACUGCACUGAGAAGGCAAAUGAGUACCUCUUGCGGUCGCACUAGUGUGGAAUUCUCGGGUGUCAAGG
B11: ENSMUSG00000029636.440|Wasf3 (ssRNA)
RNA: GGGAGUUCUACAGUCCGACGAUCGCUUCGAUAUCCGCAUGCUAUAGGUGGUGGAUGGUUGAGUGGGUGGAUUCAUGAUGGAUGGAUGGAUGGAUGGAUGGAUGGAUGGAUGGAUGAGUGGAUGGAUAAUAGGUUGAUGGGUGGAUAGGUAGAUGAGUGAAUAGAUAGAUAUAGAUCAGUGGGAGGAUUGGAAAGUAGGUGAAUGAAUGGAUGGCAGAUAGAUGGAUCAAUUACAGAUGGAUGGAUGCAUGGAAUAGAUAGGUGGAUGGGUGGUGGCUAGAAGGUGCCUGAGUCUGCACAUCACCUCUUGCGGUCGCACUAGUGUGGAAUUCUCGGGUGUCAAGG
B12: ENSMUSG00000029636.441|Wasf3 (ssRNA)
RNA: GGGAGUUCUACAGUCCGACGAUCGCUUCGAUAUCCGCAUGCUAGUGGAUGGUUGAGUGGGUGGAUUCAUGAUGGAUGGAUGGAUGGAUGGAUGGAUGGAUGGAUGGAUGAGUGGAUGGAUAAUAGGUUGAUGGGUGGAUAGGUAGAUGAGUGAAUAGAUAGAUAUAGAUCAGUGGGAGGAUUGGAAAGUAGGUGAAUGAAUGGAUGGCAGAUAGAUGGAUCAAUUACAGAUGGAUGGAUGCAUGGAAUAGAUAGGUGGAUGGGUGGUGGCUAGAAGGUGCCUGAGUCUGCACAUCACUGCACUCUCUUGCGGUCGCACUAGUGUGGAAUUCUCGGGUGUCAAGG

Molecular target: TDP-43 (Homo sapiens, UniProt Q13148 1-414)
Assay: RNA Bind-n-Seq with designed 260-mer pool; 25 mM Tris-HCl, 150 mM KCl, 3 mM MgCl2, BSA (printed 500 mg/mL), 20 units/mL SUPERase IN; pH not stated; 500 nM RNA pool, 1 h, 4 C; TDP-43 5, 50, 500 nM; high values mean tight binding
Conditions: protein: recombinant; tags: SBP (GST cleaved off with PreScission; pGEX-GST-SBP)
How it was run: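 Streptavidin beads captured recombinant SBP-tagged TDP-43 at 5, 50 or 500 nM, and the beads were incubated for 1 h at 4 °C with 500 nM of an in vitro-transcribed pool of 260-nt 3′ UTR oligos in 25 mM Tris-HCl, 150 mM KCl, 3 mM MgCl2, BSA and SUPERase IN. After washing, bound RNA was eluted with biotin, reverse transcribed, PCR-amplified and sequenced. Binding is reported as R, the mapped-read-normalized abundance of each oligo in the bound sample divided by its abundance in the input. Two independent protein batches served as duplicates.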

TDP-43, sequence (Q13148 whole entry): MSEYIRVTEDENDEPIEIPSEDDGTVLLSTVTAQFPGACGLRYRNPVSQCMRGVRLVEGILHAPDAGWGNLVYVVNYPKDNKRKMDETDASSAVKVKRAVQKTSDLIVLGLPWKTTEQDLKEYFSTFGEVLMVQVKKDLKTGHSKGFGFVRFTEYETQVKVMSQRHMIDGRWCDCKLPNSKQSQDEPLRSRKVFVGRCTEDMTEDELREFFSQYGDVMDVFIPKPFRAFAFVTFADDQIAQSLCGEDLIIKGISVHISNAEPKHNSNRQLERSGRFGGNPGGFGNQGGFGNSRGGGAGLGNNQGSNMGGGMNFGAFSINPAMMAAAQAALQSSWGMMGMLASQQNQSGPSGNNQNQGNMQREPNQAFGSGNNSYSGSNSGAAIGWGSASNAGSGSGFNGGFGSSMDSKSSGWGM

Binder	binding signal
B1	5.07 R (bound/input frequency ratio)
B2	4.65 R (bound/input frequency ratio)
B3	8.37 R (bound/input frequency ratio)
B4	4.56 R (bound/input frequency ratio)
B5	6.51 R (bound/input frequency ratio)
B6	5.13 R (bound/input frequency ratio)
B7	6.13 R (bound/input frequency ratio)
B8	5.86 R (bound/input frequency ratio)
B9	5.9 R (bound/input frequency ratio)
B10	4.6 R (bound/input frequency ratio)
B11	7.49 R (bound/input frequency ratio)
B12	7.11 R (bound/input frequency ratio)
